# Laboratory results as given in PubChem BioAssay AID1565 (Sanford-Burnham Center for Chemical Genomics, 2009).
# Hit rate of the full screen: of about 290,000 compounds, about 3,200 (1.1%) were called active. The entries come from a sample that favours actives as a whole. A number with no mark means an inactive call. Cut-off read from the data, not from the text of the source: active = inhibition above about 60%; inactive = the rest.
# Biological target: Phosphoethanolamine/phosphocholine phosphatase (Homo sapiens) (UniProt Q8TCT1)
# Assay: PubChem AID 1565
# Details: recombinant PHOSPHO1, absorbance phosphatase assay; at 13.3 µM; hits give high values
# Phosphoethanolamine/phosphocholine phosphatase (Homo sapiens), sequence (Q8TCT1 whole entry, looked up): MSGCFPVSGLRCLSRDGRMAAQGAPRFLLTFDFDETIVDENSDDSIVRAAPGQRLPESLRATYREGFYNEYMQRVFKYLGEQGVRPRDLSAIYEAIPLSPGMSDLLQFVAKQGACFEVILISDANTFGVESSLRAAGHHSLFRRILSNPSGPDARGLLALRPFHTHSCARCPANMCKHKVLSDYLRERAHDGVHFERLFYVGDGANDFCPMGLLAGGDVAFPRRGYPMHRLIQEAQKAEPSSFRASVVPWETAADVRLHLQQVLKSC
row,SMILES,inhibition
1,COCc1cc(OC(=O)N(C)C)nc(-c2ccc(C)c(Cl)c2)n1,20.3%
2,O=C(O)c1ccccc1NC(=O)C1C2CCC(O2)C1C(=O)O (stereo not given),28.7%
3,c1ccc(CCNC2CCCCCC2)cc1,31.6%
4,C[N+]12CN3CN(CN(C3)C1)C2,-34.4%
5,O=c1[nH]c(CN2CC=C(c3ccccc3)CC2)nc2scc(-c3cccs3)c12,50.8%
6,COc1ccccc1N=Nc1c(O)[nH]c(=S)[nH]c1=O,11.7%
7,Cc1cccc(NC(=O)N2CC3CC(C2)c2cccc(=O)n2C3)c1 (stereo not given),41.8%
8,COc1ccc(Br)cc1CNCCc1cccc(Cl)c1,13.9%
9,Cc1cc(=O)oc2c(C)c(OCC(=O)N3CCN(Cc4ccc5c(c4)OCO5)CC3)ccc12,27.9%
10,CCOC(=O)c1c(-c2ccccc2)oc2ccc(OC(=O)N(C)C)cc12,-3.7%
11,O=[N+]([O-])c1ccc(C2C3C(c4ccccc4)=NC4(CCCCC4)N32)cc1 (stereo not given),64.6% (active)
12,O=c1c2ccccc2nc(-c2ccccc2)n1-c1ccccn1,32.4%
13,CCN(CC)CCOC(=O)c1cc2cc(COC)ccc2o1,94.9% (active)
14,CC(C)(C)c1ccc(OC(=O)N2CCCCC2)cc1,27.4%
15,Cc1ccc(-n2c(-c3ccc([N+](=O)[O-])cc3)nc3ccccc3c2=O)cc1,-3.5%
16,COc1ccc(N2C(=O)/C(=C/c3ccco3)C(=O)NC2=S)cc1,-112%
17,Cc1nc2ccccn2c1P(=S)(N1CCCCC1)N1CCCCC1,15.2%
18,COc1ccccc1N=C1SCCCN1C,85.5% (active)
19,COc1cccc(CN2CCCC(C(=O)c3ccccc3SC)C2)c1O (stereo not given),12.9%
20,CC1=CC(=Cc2sc3ccccc3[n+]2C)C=C(C)O1,5.9%
21,O=c1c2ccccc2nc(-c2ccco2)n1-c1ccc(Br)cn1,-3.3%
22,COc1cccc(N2C(=O)NC(=O)/C(=C\c3ccc([N+](=O)[O-])s3)C2=O)c1,-60.1%
23,Cc1ccc(-c2nc3ccccc3c(=O)n2-c2ccc(Br)cn2)cc1,68.6% (active)
24,COC(=O)N(c1ccc(OC)cc1)P1(=S)OCCC(C)O1 (stereo not given),65.4% (active)
25,O=c1c2ccccc2nc(/C=C/c2ccc(F)cc2)n1-c1ccccc1O,38.1%
